The whole screen tested about 5,500 compounds, of which about 2,000 (36%) were called active. Inconclusive results (about 18%) are left out. Rule as the data show it: active = normalized growth mostly below about 0.91 (no sharp cut-off); inconclusive = no clear call, values can overlap the other calls; inactive = mostly above about 0.92. This is one part of the list.
Assay: chemical genetic growth profiling, strain panel (AID 1159580);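 also: tested at 20 µM; growth read once vehicle control cultures reached saturation at 30 °C; 1 = growth at the plate median or of vehicle wells; lower values mean less growth of the strain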
Details: growth OD

Measured: normalized growth

NCC(=O)c1ccccc1
inactive: S. cerevisiae deletion strains, locus YJR075W, strain HOC1, hits give low values 1.05 | S. cerevisiae deletion strains, locus YKL009W, strain mrt4, hits give low values 0.981 | S. cerevisiae deletion strains, locus YKL068W, hits give low values 1 | S. cerevisiae deletion strains, locus YKL085W, strain MDH1 (second series), hits give low values 0.988 | S. cerevisiae deletion strains, locus YKL085W, strain MDH1, hits give low values 0.988 | S. cerevisiae deletion strains, locus YKL160W, strain elf1, hits give low values 1 | S. cerevisiae deletion strains, locus YKL190W, strain CNB1, hits give low values 1.02 | S. cerevisiae deletion strains, locus YKR001C, strain vps1, hits give low values 0.988 | S. cerevisiae deletion strains, locus YKR026C, strain gcn3, hits give low values 1 | S. cerevisiae deletion strains, locus YKR091W, strain srl3, hits give low values 0.997 | S. cerevisiae deletion strains, locus YLL001W, strain dnm1, hits give low values 1 | S. cerevisiae deletion strains, locus YLL026W, hits give low values 1 | S. cerevisiae deletion strains, locus YLL041C, strain sdh2, hits give low values 1 | S. cerevisiae deletion strains, locus YLR027C, strain aat2, hits give low values 0.997 | S. cerevisiae deletion strains, locus YLR039C, strain RIC1, hits give low values 1.03 | S. cerevisiae deletion strains, locus YLR058C, strain SHM2, hits give low values 1.02 | S. cerevisiae deletion strains, locus YLR102C, strain apc9, hits give low values 0.988 | S. cerevisiae deletion strains, locus YLR113W, strain HOG1, hits give low values 1.07 | S. cerevisiae deletion strains, locus YLR221C, strain rsa3, hits give low values 1.02 | S. cerevisiae deletion strains, locus YLR258W, strain gsy2, hits give low values 0.977 | S. cerevisiae deletion strains, locus YLR262C, strain YPT6 (second series), hits give low values 1.03 | S. cerevisiae deletion strains, locus YLR262C, strain YPT6, hits give low values 1.02 | S. cerevisiae deletion strains, locus YLR268W, strain sec22, hits give low values 0.986 | S. cerevisiae deletion strains, locus YLR320W, strain mms22, hits give low values 0.991 | S. cerevisiae deletion strains, locus YLR330W, strain CHS5, hits give low values 1.02 | S. cerevisiae deletion strains, locus YLR342W, strain FKS1 (second series), hits give low values 0.988 | S. cerevisiae deletion strains, locus YLR342W, strain FKS1, hits give low values 0.992 | S. cerevisiae deletion strains, locus YLR357W, strain rsc2, hits give low values 0.966 | S. cerevisiae deletion strains, locus YLR370C, strain arc18, hits give low values 1.01 | S. cerevisiae deletion strains, locus YLR371W, strain rom2, hits give low values 0.993 | S. cerevisiae deletion strains, locus YLR384C, strain iki3, hits give low values 1.01 | S. cerevisiae deletion strains, locus YLR418C, strain cdc73, hits give low values 1 | S. cerevisiae deletion strains, locus YML016C, strain PPZ1, hits give low values 1.02 | S. cerevisiae deletion strains, locus YML032C, strain rad52, hits give low values 0.986 | S. cerevisiae deletion strains, locus YML120C, strain ndi1, hits give low values 0.989 | S. cerevisiae deletion strains, locus YML124C, strain tub3, hits give low values 0.993 | S. cerevisiae deletion strains, locus YMR058W, strain fet3, hits give low values 1.01 | S. cerevisiae deletion strains, locus YMR078C, strain ctf18, hits give low values 1 | S. cerevisiae deletion strains, locus YMR125W, strain sto1, hits give low values 1.01 | S. cerevisiae deletion strains, locus YMR129W, hits give low values 1 | S. cerevisiae deletion strains, locus YMR205C, strain PFK2, hits give low values 1.01 | S. cerevisiae deletion strains, locus YMR223W, strain ubp8, hits give low values 0.987 | S. cerevisiae deletion strains, locus YMR231W, strain pep5, hits give low values 0.992 | S. cerevisiae deletion strains, locus YMR263W, strain SAP30, hits give low values 1.04 | S. cerevisiae deletion strains, locus YMR307W, strain GAS1, hits give low values 1.02 | S. cerevisiae deletion strains, locus YNL067W, strain RPL9B, hits give low values 1.04 | S. cerevisiae deletion strains, locus YNL071W, strain lat1, hits give low values 0.998 | S. cerevisiae deletion strains, locus YNL128W, strain TEP1, hits give low values 1.05 | S. cerevisiae deletion strains, locus YNL153C, strain GIM3, hits give low values 1.02 | S. cerevisiae deletion strains, locus YNL183C, strain NPR1, hits give low values 0.995 | S. cerevisiae deletion strains, locus YNL209W, strain ssb2, hits give low values 1 | S. cerevisiae deletion strains, locus YNL233W, strain BNI4, hits give low values 1.02 | S. cerevisiae deletion strains, locus YNL248C, strain rpa49, hits give low values 0.99 | S. cerevisiae deletion strains, locus YNL250W, strain rad50, hits give low values 0.985 | S. cerevisiae deletion strains, locus YNL271C, strain bni1, hits give low values 0.986 | S. cerevisiae deletion strains, locus YNL298W, strain CLA4, hits give low values 0.994 | S. cerevisiae deletion strains, locus YNL307C, strain MCK1, hits give low values 0.987 | S. cerevisiae deletion strains, locus YNL322C, strain KRE1 (second series), hits give low values 0.989 | S. cerevisiae deletion strains, locus YNL322C, strain KRE1, hits give low values 1.03 | S. cerevisiae deletion strains, locus YNR049C, strain mso1, hits give low values 1.02 | S. cerevisiae deletion strains, locus YNR052C, strain pop2, hits give low values 0.995 | S. cerevisiae deletion strains, locus YOL006C, strain TOP1, hits give low values 1.09 | S. cerevisiae deletion strains, locus YOL012C, strain htz1 1.45 | S. cerevisiae deletion strains, locus YOL147C, strain pex11, hits give low values 0.993 | S. cerevisiae deletion strains, locus YOR001W, strain rrp6, hits give low values 1.01 | S. cerevisiae deletion strains, locus YOR061W, strain CKA2, hits give low values 1.01 | S. cerevisiae deletion strains, locus YOR069W, strain VPS5, hits give low values 1.01 | S. cerevisiae deletion strains, locus YOR070C, strain gyp1, hits give low values 1 | S. cerevisiae deletion strains, locus YOR080W, strain dia2, hits give low values 0.995 | S. cerevisiae deletion strains, locus YOR083W, strain WHI5, hits give low values 0.994 | S. cerevisiae deletion strains, locus YOR106W, strain vam3, hits give low values 1.02 | S. cerevisiae deletion strains, locus YOR136W, strain idh2, hits give low values 0.991 | S. cerevisiae deletion strains, locus YOR144C, strain elg1, hits give low values 0.999 | S. cerevisiae deletion strains, locus YOR184W, strain ser1, hits give low values 0.983 | S. cerevisiae deletion strains, locus YOR231W, strain MKK1, hits give low values 1.08 | S. cerevisiae deletion strains, locus YOR265W, strain rbl2, hits give low values 1.01 | S. cerevisiae deletion strains, locus YOR270C, strain vph1, hits give low values 1.06 | S. cerevisiae deletion strains, locus YOR290C, strain snf2, hits give low values 0.998 | S. cerevisiae deletion strains, locus YOR316C, strain cot1, hits give low values 0.992 | S. cerevisiae deletion strains, locus YPL051W, strain arl3, hits give low values 1.01 | S. cerevisiae deletion strains, locus YPL055C, strain LGE1, hits give low values 1.06 | S. cerevisiae deletion strains, locus YPL078C, strain atp4, hits give low values 1.02 | S. cerevisiae deletion strains, locus YPL106C, strain sse1, hits give low values 0.973 | S. cerevisiae deletion strains, locus YPL240C, strain hsp82, hits give low values 0.996 | S. cerevisiae deletion strains, locus YPL241C, strain CIN2, hits give low values 1.02 | S. cerevisiae deletion strains, locus YPL256C, strain CLN2, hits give low values 1.05 | S. cerevisiae deletion strains, locus YPR119W, strain clb2, hits give low values 0.996 | S. cerevisiae deletion strains, locus YPR141C, strain kar3, hits give low values 0.993 | S. cerevisiae deletion strains, locus YPR163C, strain tif3, hits give low values 0.99 | S. cerevisiae deletion strains, locus YPR167C, strain met16, hits give low values 0.991 | S. cerevisiae deletion strains, strain wtn01, hits give low values 0.987 | S. cerevisiae strains, strain wild type, hits give low values 1.01

— PubChem BioAssay AID1159580 (chemical genetic matrix, 2015)
